This passage reports Potency and outcome results from PubChem BioAssay (NCATS).

What all share (test): qHTS profiling for inhibitors of Plasmodium falciparum proliferation (AID 504749); note: nearly all actives have a fitted effect of over 60% in size
What all share (conditions): P. falciparum in erythrocytes, SYBR Green DNA, 72 h; series mostly up to 28.7 µM

One experiment deals with DFO2036. In short, it runs like this: (§1)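 Each compound contacts P. falciparum-infected red blood cells for 72 h at 37 C; lysis buffer (Tris, EDTA, saponin, Triton X, SYBR Green I) is added and fluorescence measured next morning; values normalized to controls.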
The subject of another experiment is DIV14. In short, it runs like this: as §1
For a further experiment, the system named is DIV17. In short, it runs like this:
as §1

The test system of another experiment is DIV30. In short, it runs like this: as §1
A further experiment has as its system Dd2. In short, it runs like this: as §1
A further experiment concerns ECU. In short, it runs like this: as §1
In the next experiment the test system is FAB9. In short, it runs like this:
as §1

A further experiment concerns GB4. In short, it runs like this:
as §1

For the next experiment, the system named is HB3. In short, it runs like this:
as §1

The next experiment deals with ICS. In short, it runs like this:
as §1

A further experiment concerns JCK. In short, it runs like this: as §1
For another experiment, the system named is N140. In short, it runs like this: as §1
A further experiment relates to P93_24. In short, it runs like this:
as §1

The next experiment has as its system P94_40. Summed up: as §1
The next experiment concerns PAD. In short, it runs like this: as §1
The subject of the next experiment is PC15. In short, it runs like this:
as §1

The subject of the next experiment is PC26. Summed up: as §1
A further experiment relates to PC49. Summed up:
as §1

For another experiment, the system named is SC27B. Summed up:
as §1

The next experiment deals with CP335. In short, it runs like this:
as §1

SMILES strings stand for the structures. Records with an inconclusive call do not appear. Activity calls are given as the source filed them. Calls come from the whole dose curve; as a rule, active = well fitted inhibition curve with a large enough effect; inconclusive = small, poorly fitted or top-dose-only effect; inactive = flat fitted curve, though single readings scatter.
Potency is the fitted concentration of half-maximal effect.

With `O=C(O)CCC(=O)O`, the Potency result with DFO2036, with DIV14, with DIV17, in the experiment on Dd2, in the experiment with ECU and in the experiment on FAB9 was “inactive” each time. The Potency result in the experiment on GB4, in the experiment on HB3, with ICS, with JCK, in the experiment with N140 and in the experiment with P93_24 was “inactive” in each case. For the same compound, the Potency entry in the experiment on P94_40, in the experiment with PAD, in the experiment with PC15, in the experiment on PC26, in the experiment with PC49 and with SC27B was “inactive” each time. The compound was classed as inactive in the experiment with DIV30.

Regarding `CCCNC(C)(C)COC(=O)c1ccccc1`, the Potency result in the experiment with DFO2036, in the experiment with DIV14, with DIV17, with Dd2, in the experiment on ECU and in the experiment on FAB9 was “inactive” each time. For the same compound, the Potency result in the experiment with HB3, in the experiment on ICS, in the experiment with JCK, with N140, with P93_24 and in the experiment on P94_40 was “inactive” each time. The Potency entry with PAD, in the experiment with PC15, in the experiment with PC49 and with SC27B was “inactive” each time. Further, the compound was classed as inactive in the experiment with DIV30.

In the case of `CC(=O)N(CC(O)CO)c1c(I)c(C(=O)NCC(O)CO)c(I)c(C(=O)NCC(O)CO)c1I` (centres undefined), the Potency result in the experiment on DFO2036, with Dd2, in the experiment on FAB9, with JCK, in the experiment on P94_40 and with PC49 was “inactive” throughout. Also, the Potency entry in the experiment on SC27B was “inactive”. For the same compound, in the experiment on DIV30, the compound was classed as inactive. The Potency was 10 µM (active) in the experiment on HB3 and 7.08 µM (active) with ICS.

Take `CC(=O)OCC(COC(C)=O)OC(C)=O`: the Potency entry in the experiment with DFO2036, in the experiment with DIV14, in the experiment with DIV17, with Dd2, in the experiment with ECU and in the experiment with FAB9 was “inactive” throughout. The Potency entry with GB4, with HB3, in the experiment on ICS, in the experiment on JCK, in the experiment with N140 and in the experiment on P93_24 was “inactive” each time. Moreover, the Potency entry in the experiment on P94_40, in the experiment on PAD, in the experiment with PC15, in the experiment with PC26, in the experiment with PC49 and in the experiment with SC27B was “inactive” in each case. Moreover, the compound was called inactive in the experiment with DIV30.

In the case of `CCN1CC(CCN2CCOCC2)C(c2ccccc2)(c2ccccc2)C1=O` (centres undefined), the Potency result in the experiment with DFO2036, with DIV17, in the experiment with FAB9, with HB3, with JCK and in the experiment with PAD was “inactive” in each case. The Potency result in the experiment with PC15, with PC26, in the experiment on PC49 and in the experiment on SC27B was “inactive” throughout. For the same compound, in the experiment with DIV30, the compound was classed as inactive. In the experiment with Dd2, the Potency was 12.6 µM (active).

With `O=C(/C=C/c1ccccc1)OCc1ccccc1`, the Potency result in the experiment on DFO2036, in the experiment with DIV14, in the experiment with DIV17, in the experiment with Dd2, in the experiment with ECU and in the experiment with FAB9 was “inactive” in each case. Further, the Potency result in the experiment on GB4, in the experiment on HB3, with JCK, in the experiment on N140, in the experiment with P93_24 and in the experiment on P94_40 was “inactive” in each case. Besides, the Potency entry in the experiment with PAD, with PC15, with PC26, with PC49 and in the experiment on SC27B was “inactive” in each case. Also, the result in the experiment with DIV30 was inactive.

As to `NCc1ccc(S(N)(=O)=O)cc1`, the Potency result with DFO2036, in the experiment on Dd2, in the experiment with ECU, in the experiment with FAB9, with JCK and in the experiment with N140 was “inactive” in each case. Besides, the Potency entry in the experiment with P94_40, in the experiment on PAD, in the experiment with PC15, in the experiment on PC49 and in the experiment on SC27B was “inactive” in each case. Moreover, the outcome with DIV30 was inactive. Moreover, the Potency in the experiment with HB3 is 3.98 µM (active); in the experiment on ICS, 2.51 µM (active).

As for `Nc1ccc(C(=O)Oc2ccccc2)c(O)c1`, the Potency entry in the experiment on CP335, with DFO2036, in the experiment with DIV17, in the experiment with Dd2, in the experiment with ECU and with FAB9 was “inactive” throughout. In addition, the Potency result with GB4, in the experiment with HB3, with ICS, with JCK, with N140 and in the experiment with P93_24 was “inactive” each time. In addition, the Potency entry in the experiment on P94_40, in the experiment on PAD, in the experiment with PC15, in the experiment with PC26, with PC49 and in the experiment on SC27B was “inactive” in each case. For the same compound, the outcome in the experiment with DIV30 was inactive.

For `Cc1[nH]c(C)c(Cl)c(=O)c1Cl`, the Potency entry in the experiment with DFO2036, in the experiment on DIV14, in the experiment on DIV17, with Dd2, in the experiment with ECU and in the experiment on FAB9 was “inactive” throughout. Further, the Potency entry in the experiment on HB3, with JCK, with N140, with P93_24, in the experiment on P94_40 and with PAD was “inactive” throughout. Also, the Potency entry in the experiment on PC49 and in the experiment with SC27B was “inactive” in each case. The compound was classed as inactive in the experiment with DIV30.

As to `Cc1cc(O)cc(C)c1Cl`, the Potency entry in the experiment with FAB9 and in the experiment on SC27B was “inactive” throughout. Moreover, the Potency in the experiment on ICS was 3.55 µM (active); with PC26, 12 µM (active).

On to `Nc1c2c(nc3c1CCC3)CCCC2`, for which the Potency in the experiment on DIV14 was 13.5 µM (active); with DIV17 it was 15.1 µM (active); with Dd2, 12.6 µM (active); with GB4, 16.9 µM (active); in the experiment on HB3, 10 µM (active); in the experiment on ICS it was 12.6 µM (active). The Potency with P94_40 was 11.2 µM (active).

Take `CNc1c2c(nn1C)CCCC2`: the Potency entry with CP335, in the experiment on DFO2036, in the experiment with DIV17, with Dd2, with ECU and in the experiment on FAB9 was “inactive” each time. Also, the Potency entry in the experiment on GB4, in the experiment with HB3, in the experiment with ICS, in the experiment with JCK, with N140 and with P93_24 was “inactive” throughout. The Potency entry in the experiment with P94_40, in the experiment with PAD, with PC15, with PC26, with PC49 and with SC27B was “inactive” in each case. Moreover, the outcome in the experiment with DIV30 was inactive.

On to `CC[N+](CC)(CC(=O)Nc1c(C)cccc1C)Cc1ccccc1`, for which the Potency result in the experiment with CP335, in the experiment with DFO2036, with Dd2, with ECU, in the experiment with FAB9 and with GB4 was “inactive” each time. For the same compound, the Potency entry with HB3, with ICS, in the experiment on JCK, in the experiment with N140, in the experiment with P93_24 and in the experiment on P94_40 was “inactive” in each case. Further, the Potency entry in the experiment with PAD, with PC15, in the experiment on PC26, with PC49 and in the experiment on SC27B was “inactive” each time. Besides, the compound was classed as inactive in the experiment on DIV30.

Take `Cc1cc(C)c(NC(=O)CN(CC(=O)O)CC(=O)O)c(C)c1Br`: the Potency result in the experiment with CP335, in the experiment with DIV14, with DIV17, in the experiment with Dd2, in the experiment with FAB9 and with GB4 was “inactive” in each case. Also, the Potency entry with HB3, with ICS, in the experiment on JCK, in the experiment with PC15, with PC26 and with PC49 was “inactive” throughout. Also, the result in the experiment with DIV30 was inactive.

As to `NC(=O)c1ccc([N+](=O)[O-])cc1Cl`, the Potency entry with DFO2036, in the experiment with Dd2, in the experiment on FAB9, in the experiment on JCK, in the experiment on P94_40 and with PC49 was “inactive” in each case. Moreover, in the experiment with SC27B, the Potency result is “inactive”. Further, in the experiment on DIV30, the outcome was inactive. Besides, the Potency in the experiment on HB3 is 12.6 µM (active); with ICS, 4.47 µM (active).
